# Screens from PubChem BioAssay.
# HSF-1 act – increases HSF-1 driven luciferase reporter signal; activation, % at 9 µM; AID 504408; 1.7% of 300,000 active; NIH3T3-HGL HSF-1 luciferase reporter, MG132, 8 h; 100% = twice DMSO control signal;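 active = mean replicate activation of at least 50% with a set share of replicates each reaching 50%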;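 also: 0% = median of the neutral control wells and 100% = twice that signal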
# HSF1 inhib – HSF1 inhibition. NIH3T3-HGL HSE-luciferase, MG132-induced, luminescence 8 h; hits give low values. activity change, negative = inhibition, % at 7.5 µM (by protocol). 0.77% of 300,000 active. AID 2098;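 active = more than half of replicate wells show activity change below -50%, luminescence cut by over half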;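 also: luciferase reports HSF-1 transcriptional activity via heat shock element; 0% = median of DMSO wells and -100% = zero luminescence signal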
# Platelet DG rel – modulates dense granule release in human platelets | human platelet-rich plasma, SFLLRN dense granule ATP release, luminescence | inhibition, %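 (compounds screened at 7.5 µM in platelet-rich plasma)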 | 0.22% of 300,000 active;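 active = mean replicate score, as percent of positive control, at or above 50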
# HSP90 inh – inhibitors of HSP90 luciferase refolding in rabbit reticulocyte lysate; luciferase refolding luminescence, 3 h; inhibition, % at 5.6 µM; 0.91% of 290,000 active;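 active = inhibition above the screen-wide mean plus 3 SD, computed separately per campaign, cut at about 16% in these data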;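 also: 0% = DMSO wells and 100% = 60 µM geldanamycin wells; inhibitors lower the luminescence because luciferase stays unfolded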
# MPTP inh – inhibitors of mitochondrial permeability transition pore; isolated mouse mitochondria, Ca2+ swelling absorbance, 30 min; inhibition, % at 10 µM; 1.4% of 360,000 active; AID 602449;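 active = inhibition of 50% or more, scaled per plate between neutral and stimulator controls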;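 also: 0% = DMSO wells given calcium and 100% = 1 mM EGTA wells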
# dFosB act – mouse delta FosB homodimer activation | P13346 | purified delta FosB, TAMRA-CDK5 oligo fluorescence polarization; percent of positive-control signal above neutral wells | activation, % at 25 µM | 0.99% of 340,000 active;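 active = mean activation above about 17%, with every replicate also reaching it, limit read from the data, passing the limit was not always enough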
# Target sequence (P13346 whole entry, looked up): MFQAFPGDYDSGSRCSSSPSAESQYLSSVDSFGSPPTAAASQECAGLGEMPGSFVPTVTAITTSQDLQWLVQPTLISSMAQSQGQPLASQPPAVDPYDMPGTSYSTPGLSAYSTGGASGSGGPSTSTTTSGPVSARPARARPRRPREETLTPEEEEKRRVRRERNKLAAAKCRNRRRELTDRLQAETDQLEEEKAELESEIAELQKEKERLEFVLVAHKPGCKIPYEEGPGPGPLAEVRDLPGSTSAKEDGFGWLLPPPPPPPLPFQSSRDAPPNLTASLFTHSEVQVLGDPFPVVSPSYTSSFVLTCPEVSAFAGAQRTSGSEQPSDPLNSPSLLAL
# Numbers without * were called inactive; x = not tested or not shown; ! = not active in a repeat. Hits are enriched below; roughly 4.9% of the tested compounds scored in any of these assays.
SMILES,HSF-1 act,HSF1 inhib,Platelet DG rel,HSP90 inh,MPTP inh,dFosB act
Nc1nccnc1C(=O)OCC(=O)C12CC3CC(CC(C3)C1)C2,-6,-7,-10,x,-2,10
COc1cc(OC)cc(C2=Cc3ccccc3C(CC(=O)c3ccco3)N2c2ccc(-c3cncnc3)cc2)c1 (stereo not given),x,x,x,x,-2,x
N#CC(=C1Nc2ccccc2N1)S(=O)(=O)c1ccccc1,5,-2,5,-3,-3,4
COc1ccc(COC(=O)c2cccc(S(=O)(=O)N3CCN(C(C)=O)CC3)c2)cc1,-11,-3,-4,x,11,-14
COc1ccc(NC(=O)CCS(=O)(=O)c2ccc3nc(C)sc3c2)cc1OC,-7,-7,74*,-5,-1,-5
CCOc1ccc2nc(NC(=O)c3ccccn3)sc2c1,20,10,81*,7,2,2
C=CCNc1ncnc2c1[nH]c1ccc(C)cc12,62*,19,10,-2,44,-8
CCc1ccc(NC(=O)CN(c2ccccc2)S(=O)(=O)N(C)C)cc1,60*,13,3,0,-1,-5
O=C(Nc1cccc(-c2nc3ccccc3s2)c1)C1=COCCO1,9,10,-9,-2,0,-49
CCOC(=O)c1cc2cc([N+](=O)[O-])ccc2oc1=O,-10,1,59*,4,1,2
COc1cccc(N2CCN(c3ncccn3)CC2)c1,73*,42,-2,-2,-1,-3
COc1cccc(/C=C/C(=O)OCC(=O)Nc2ccc3[nH]c(=O)[nH]c3c2)c1OC,3,-5,3,x,1,8
Cc1ccc(C)c(S(=O)(=O)NCc2ccncc2)c1,14,4,1,1,7,1
CCN(CC(=O)Nc1c(F)cccc1F)C(=O)Cn1c(=O)cnc2ccccc21,x,x,x,x,0,-3
CCc1ccc(N(CC(=O)NCc2ccco2)C(=O)CCC(=O)Nc2ccccn2)cc1,1,-1,-10,-2,0,-5
C=CCNC(=S)N/N=C/c1ccc(-c2cccc([N+](=O)[O-])c2)o1,33,22,10,-1,4,1
CCOc1ccc(NC(=O)C(C)SC(N)=O)cc1 (stereo not given),-70,-60*,-3,-1,0,-12
CCN1CCN(c2c(/C=C3\SC(=S)N(Cc4ccco4)C3=O)c(C)c(C#N)c(=O)n2C)CC1,3,2,0,1,-5,56*
Cc1cc(C)nc(NC(=O)/C=C/c2ccccc2Cl)c1,84*,36,-1,-1,29,-8
O=c1[nH]c(=O)n2c(c1-c1ccccc1)OC(CBr)C2 (stereo not given),x,x,x,x,-1,x
CCCCOCCCNC(=O)C[C@@H]1C[C@@]2(C(=O)OCC)CCC=C2N(Cc2cccc3ccccc23)C1=O,x,x,x,x,0,x
CC(C)N1CCSC1=S,x,x,x,x,0,3
O=C(Nc1cccc2ccccc12)c1ccc([N+](=O)[O-])o1,72*,58,-13,2,0,3
Cc1oc(-c2ccccc2F)nc1CS(=O)(=O)CC(=O)NCCCN1CCN(C)CC1,148*,100,1,1,1,-11
O=C(CC(=O)c1ccccc1)Nc1ccc2c(c1)OCCO2,54*,28,11,0,3,-3
COC1=CCC2([N+](=O)[O-])CN(CCO)CC1([N+](=O)[O-])C2 (stereo not given),8,-11,14,-3,-2,-2
Cc1nc(Nc2ccccc2)sc1C,-59,-52*,12,-4,-2,1
COc1ccccc1Nc1c2ccccc2nc2ccccc12,4,-1,-2,-4,4,37*
C[n+]1c2cc(N)ccc2cc2ccc(N)cc21,x,x,x,x,2,33*!
CCOC(=O)c1c(CSCc2ccccc2)oc2ccc(O)c(CN(C)C)c12,-84,-79*,5,2,5,0
